# Screening data: PubChem, National Center for Advancing Translational Sciences (NCATS)
# The entries come from a sample that favours hits as a whole.
# AMA1-RON2 inh: qHTS for Inhibitors of AMA1-RON; Towards Development of Antimalarial Drug Lead: Primary Screen; Plasmodium falciparum AMA1 (3D7) - RON2 peptide interaction; AlphaScreen AMA1-biotinylated RON2 peptide binding; AID 720542, 2013; Potency, µM (series often up to 58.2 µM), for the others: top-dose activity change, negative = inhibition, most hits filed as inhibitors; actives 0.2% (n = 360,000);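 also: potency is read from the fitted curve at half-maximal effect; 0% = vehicle wells and -100% = peptide control; nearly all actives have a fitted effect of over 45% in size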
#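 AMA1 (3D7) with his tag at 25 nM final met compounds first, then biotinylated RON2 peptide at 25 nM; detection used donor plus acceptor beads, 10 µg/mL apiece, read by AlphaScreen after 30 min at room temperature.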
# SARS PLP yeast: qHTS of Yeast-based Assay for SARS-CoV PLP; S. cerevisiae expressing SARS-CoV PLpro, growth rescue; Potency, µM (doses to about 32.9 µM), for inactives: at the highest dose activity, positive = growth rescue, hits mostly activators; actives 0.19% (n = 330,000); AID 485353, 2010; calls by dose curve; also: potency is read from the fitted curve at half-maximal effect; 0% is about no effect; nearly all actives have a fitted effect of over 55% in size
# AmpC no deterg: qHTS Inhibitors of AmpC Beta-Lactamase (assay without detergent); actives 0.52% (n = 330,000); AmpC nitrocefin hydrolysis, absorbance 480 nm, 0.0001% Triton; P00811; Potency, µM (highest dose often 57.1 µM), for inactives: top-dose activity change, negative = inhibition, most hits filed as inhibitors; AID 485341, 2010;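 also: potency is read from the fitted curve at half-maximal effect; plate controls were no compound for no effect and no enzyme for full effect; nearly all actives have a fitted effect of over 20% in size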
# Target sequence (P00811 whole entry, looked up): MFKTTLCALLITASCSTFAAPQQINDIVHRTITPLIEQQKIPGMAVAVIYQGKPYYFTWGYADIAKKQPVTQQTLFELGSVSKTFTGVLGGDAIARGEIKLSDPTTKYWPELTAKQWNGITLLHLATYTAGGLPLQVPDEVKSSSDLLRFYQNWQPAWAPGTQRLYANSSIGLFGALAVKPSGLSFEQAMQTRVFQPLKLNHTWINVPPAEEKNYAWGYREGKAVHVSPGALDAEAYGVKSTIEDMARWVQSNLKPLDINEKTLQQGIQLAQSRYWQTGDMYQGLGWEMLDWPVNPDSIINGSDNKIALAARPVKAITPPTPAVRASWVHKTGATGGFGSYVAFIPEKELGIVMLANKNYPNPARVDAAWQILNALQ
#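 AmpC (5.3 nM in the dispensed reagent) in 20 mM phosphate pH 7.0 with 0.01% (detergent screen) or 0.0001% Triton X-100 was preincubated with compounds for 15 min at room temperature. Nitrocefin was then added from an 800 uM solution, and hydrolysis was followed at 480 nm.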
# Shiga inhibitor: A qHTS for Small Molecule Inhibitors of Shiga Toxin; Vero cells, Shiga toxin protein synthesis inhibition reporter; inhibition, % at 38.7 µM; actives 9.2% (n = 290,000); in the data active = inhibition mostly above about 28%, no sharp cut-off; inactive = mostly below about 43%; also: 0% is about no effect
# CHX counter: Cycloheximide Counterscreen for Small Molecule Inhibitors of Shiga Toxin; actives 12% (n = 300,000); cell reporter, cycloheximide protein synthesis inhibition counterscreen; max response, %; in the data active = max response mostly above about 13%, no sharp cut-off; inactive = mostly below about 14%; also: read at 38.3 µM for the half of the compounds with a filed dose; 0% is about no effect
# AmpC inh detg: qHTS Inhibitors of AmpC Beta-Lactamase (assay with detergent); P00811; AmpC hydrolysis of nitrocefin, absorbance 480 nm, 0.01% Triton; Potency, µM (titrated, usually from 114 µM), inactives show at the top dose activity change, negative = inhibition, most hits filed as inhibitors; actives 0.041% (n = 370,000); AID 485294, 2010;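 also: potency is read from the fitted curve at half-maximal effect; 0% = no-compound wells and -100% = no-enzyme wells; nearly all actives have a fitted effect of over 25% in size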
#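 AmpC (5.3 nM in the dispensed reagent) in 20 mM phosphate pH 7.0 with 0.01% (detergent screen) or 0.0001% Triton X-100 was preincubated with compounds for 15 min at room temperature. Nitrocefin was then added from an 800 uM solution, and hydrolysis was followed at 480 nm.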
# * = called active by the depositor; ? = inconclusive; / = no result given; + = active, no number; [ ] = dose if it differs, or a comment. Unless noted, calls follow the shape of the dose curve; as a rule, active = well fitted curve in the direction sought with a large enough effect; inconclusive = small, poorly fitted or top-dose-only effect, or another doubt; inactive = no such curve, though single readings can be large; an effect the other way counts as inactive or inconclusive.
SMILES,AMA1-RON2 inh,SARS PLP yeast,AmpC no deterg,Shiga inhibitor,CHX counter,AmpC inh detg
CCCCC(=O)NC(c1ccco1)c1cc(Cl)c2cccnc2c1O (centres undefined),30%,1%,77%,-18,-2,-4%
COc1ccc(N2CCN(C(=O)CCCn3nnnc3CN3CCOCC3)C(C)C2)cc1 (centres undefined),-6%,4%,2%,-11,5,0%
CCOc1ccccc1N1CCN(S(=O)(=O)c2ccc3c4c(cccc24)C(=O)N3)CC1,?,-4%,-57%,-6,-2,6%
Fc1ccc(OCc2nc3ccccc3s2)cc1,33%,0%,-24%,114*,52*,4%
O=C(COC(=O)c1ccc(NS(=O)(=O)c2cccs2)cc1O)Nc1nc2ccccc2s1,-7%,1%,1.6µM*,-5,-2,1%
O=C(COc1ccc(Cl)cc1)Nc1ccc(N2CCN(C(=O)c3ccco3)CC2)cc1,-20%,-2%,-1%,-18,4,-1%
Cc1ccc(C)c(NC(=S)NNC(=O)c2ccc(Br)o2)c1,144%,?,-24%,70*,16*,-2%
Cc1cccc(C(C)C)c1NC(=O)c1ccc(OCC2CCCO2)cc1 (centres undefined),-1%,-1%,-12%,/,/,/
CCOc1ccc2nc(N3CCCCCC3)sc2c1,0%,-2%,21%,102*,57*,-14%
COc1cc(OC)cc(C(=O)NC(C(=O)Nc2ccc3c(c2)OCCO3)C(C)C)c1 (centres undefined),1%,-3%,-9%,/,/,6%
CC1=NN(C(=O)c2ccc(C)o2)C(O)(c2ccccc2)C1 (centres undefined),69%,-20%,-26%,+,30*,-1%
CCOc1ccc(/C=N/Nc2nc(=O)[nH]nc2C)cc1OC,119%,-8%,2%,34*,32*,4%
CCOC(=O)c1sc(-c2ccccc2)nc1C,-4%,0%,-9%,30,34*,?
O=C(NNC(=O)c1cccs1)c1ccc2ccccc2c1,-7%,-2%,-17%,51*,29*,0%
CC(NC(=O)C1CCN(S(=O)(=O)c2cccc3cccnc23)CC1)c1ccccc1 (centres undefined),-4%,-2%,4%,14,-5,1%
CCOc1ccc2nc(NC(=O)CSc3ccc(Cl)cc3)sc2c1,-15%,-6%,-29%,39,18,2%
CCOc1ccc(Nc2nc(N)nc(CN3CCN(c4ccccc4F)CC3)n2)cc1,?,-1%,67%,-4,-1,-12%
CCN(CC)c1cc(C)c2cc(NC(=O)c3cccs3)ccc2n1,-8%,7%,-27%,40,23*,-10%
CSC(=NNC(=O)c1ccc(O)cc1)SC,2%,7%,-1%,42*,20,-1%
CCN1CCN(C(=S)Nc2ccc(Cl)cc2Cl)CC1,32%,-2%,-6%,26,25*,4%
COc1ccc(Cc2nnc(NC(=O)c3ccc(OC)c(OC)c3)s2)cc1,1%,2%,19%,-1,0,-16%
COC(=O)c1cc2c(s1)-c1ccc(OC)cc1CC2,92%,-3%,-11%,115*,55*,-6%
Cc1nnc(N/N=C/c2ccc(-c3ccccc3F)o2)n1N,99%,-5%,-22%,150*,25*,1%
Cc1occc1C(=O)Nc1ccc2c(c1)OCO2,21%,-3%,-43%,78*,37*,-12%
COc1ccc(OCc2cccc(C(=O)Nn3cc([N+](=O)[O-])cn3)c2)cc1,23%,-108%,11%,2,5,-2%
COc1ccc(N(CC(=O)N/N=C/c2ccc(OC3CSC3)cc2)S(=O)(=O)c2ccccc2)cc1,6%,-21%,-22%,1,1,5%
O=C(CSc1nnc(-c2ccco2)n1Cc1ccccc1)NCc1ccccc1,-17%,-9%,-8%,-31,-1,-11%
CCCN(CCC)CC(=O)NCC1(c2ccccc2)CCOCC1,-6%,-8%,13%,-6,-2,-6%
